B-score data for 55 compounds are collected here from PubChem BioAssay AID1918 (Vanderbilt High Throughput Screening Facility, 2009).

The structures appear in SMILES notation. Out of some 130,000 compounds screened, about 2,500 (1.9%) were called active. This is one part of a sample in which actives are shown more often than they occur. Unmarked numbers belong to inactive results.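 The calls were made as follows: active = signal ratio slope over the read window, or its plate-corrected B-score, at least 3 SD from the plate mean, either direction; inactive = the rest.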

The test deals with ATP-sensitive inward rectifier potassium channel 1 (Homo sapiens) (UniProt P48048). The test is described as follows: Kir1.1 channel activity modulation, library screen – cell-based, thallium flux, MLSMR library, primary screen (AID 1918).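 Also: B-score of the F/F0 ratio slope over 7 to 12 s after thallium.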 Conditions: Tet-inducible ROMK, thallium flux fluorescence; at 10 µM; actives lie on both sides.
ATP-sensitive inward rectifier potassium channel 1 (Homo sapiens), sequence (P48048 whole entry, looked up): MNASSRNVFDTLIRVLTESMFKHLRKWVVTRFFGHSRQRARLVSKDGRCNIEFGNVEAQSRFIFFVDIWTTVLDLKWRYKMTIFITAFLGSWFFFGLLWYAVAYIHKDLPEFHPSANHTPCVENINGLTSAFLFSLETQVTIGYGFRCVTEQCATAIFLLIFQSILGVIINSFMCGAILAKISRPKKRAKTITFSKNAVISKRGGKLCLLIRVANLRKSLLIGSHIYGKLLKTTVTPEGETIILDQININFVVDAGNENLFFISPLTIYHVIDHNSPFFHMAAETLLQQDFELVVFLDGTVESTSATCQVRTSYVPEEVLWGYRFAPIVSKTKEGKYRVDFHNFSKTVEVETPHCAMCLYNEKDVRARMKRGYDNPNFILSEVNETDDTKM
`Cc1cc2cc(CN(Cc3cccs3)Cc3nnnn3CC3CCCO3)c(=O)[nH]c2cc1C` (stereo not given): the B-score is -5.43 (active).
With `COc1ccc(-n2c(O)c(C=NCC(c3ccco3)N3CCCC3)c3ccccc3c2=O)cc1OC` (stereo not given) the figure was 0.182.
Take `COC(=O)COc1ccc(C2NC(=O)NC(C)=C2C(=O)NCc2ccccc2)cc1OC` (stereo not given): the B-score was 0.834.
For `CCOc1ccc(Br)cc1S(=O)(=O)N1CCC(C(=O)O)CC1`, the B-score is -0.0303.
For `O=C(O)c1ccccc1C(=O)Nc1ccccc1[N+](=O)[O-]`, the B-score is -0.117.
Consider `CCCN(Cc1cc2cccc(C)c2[nH]c1=O)S(C)(=O)=O`, for which the B-score was -0.178.
The result for `N#C/C(C(=S)Nc1ccccc1)=C1/NN=C(N2CCOCC2)N1c1ccccc1` reads 0.219; that for `O=C(NNC(=S)NCCCN1CCOCC1)c1ccncc1`, -0.0357.
For the compound `O=C(Nc1cccc([N+](=O)[O-])c1)Nc1ccc(Cl)cn1`, the B-score is 0.868.
With `CCS(=O)(=O)C1=NSC2=NC(=O)/C(=C\c3cc(C)n(-c4cccc(OC)c4)c3C)C(=N)N21` the figure was 1.02.
In the case of `COc1cccc(C(=O)Nc2cccnc2)c1OC`, the B-score was 1.32.
Turning to `Oc1ccc2ccccc2c1N=Nc1nccs1`, the B-score is 2.22 (active).
In the case of `O=C1c2ccccc2C(=O)N1c1ccccc1S(=O)C(F)(F)F` (stereo not given), the B-score was -0.708.
With `Cc1noc(C)c1C(=O)OCC(=O)/C=C1\N(C)c2ccccc2C1(C)C` the figure was -0.053; with `CCCCCOC(=O)c1ccc(N2C(=O)C3C4C=CC(C4)C3C2=O)cc1` (stereo not given), -0.208.
Regarding `COc1ccc(Br)cc1/C=N/NC(=O)c1cccc(S(=O)(=O)N2CCOCC2)c1`, the B-score was -0.0649.
With `Cc1ccc(N(CC(O)CN2CCCC2)S(=O)(=O)c2ccccc2)cc1` (stereo not given), the B-score is -0.891.
With `COc1ccc(N=Cc2c(O)[nH]c3ccccc23)cc1OC`, the B-score was 2.81 (active).
`Cc1cccc2cc(CN(Cc3ccc4c(c3)OCO4)Cc3nnnn3C3CCCC3)c(=O)[nH]c12`: the B-score was 0.0136.
Consider `Cc1ccccc1C(OCC(O)CN1CCCCC1CCO)c1ccccc1` (stereo not given), for which the B-score is -4.16 (active).
With `Nn1c(SCC(=O)Nc2nccs2)nncc1=O` the figure was 1.33.
The result for `COC(=O)C(C)C1Sc2ccccc2NC1=O` (stereo not given) reads -0.193; that for `C=CCNC(=O)COC(=O)CNC(=O)c1cc(Cl)cc([N+](=O)[O-])c1`, 0.319.
The result for `Cc1nccc(-c2ccc(-n3c(C)ccc3C)cc2)n1` reads -1.01; that for `Cc1nn(CC(=O)Nc2ccc3c(c2)OCO3)c(C)c1[N+](=O)[O-]`, 0.634.
Consider `Cc1cccc(NC(=O)c2ccc3nsnc3c2)c1C`, for which the B-score was 0.488.
For `CS(=O)(=O)N(CC(=O)N/N=C/c1ccccn1)c1ccc(Oc2ccccc2)cc1`, the B-score was -0.000176.
With `CS(=O)(=O)c1ccc(Cl)c(NC(=O)Nc2ccccc2)c1` the figure was -8.31 (active).
For `COc1ccc(NC(=O)COc2ccc(C(=O)OCC(=O)N(C)C3CCS(=O)(=O)C3)cc2OC)cc1` (stereo not given), the B-score is 0.348.
Consider `O=C(/C=C/c1c(F)cccc1Cl)Nc1nn[nH]n1`, for which the B-score was -0.796.
Turning to `CC(C)C(=O)Nc1oc(-c2ccccc2)cc1C#N`, the B-score is -0.0567.
With `O=C(Nc1cccnc1)c1ccc(Cl)c([N+](=O)[O-])c1`, the B-score was 0.478.
For the compound `COc1cccc2c(N/N=C/c3ccco3)cc(C)nc12`, the B-score is -0.776.
With `COc1ccc(Cl)cc1C(=O)NNC(=S)NC(=O)/C=C/c1ccco1`, the B-score is 1.26.
`Cc1cc(C)c2[nH]c(=O)c(C(c3nnnn3Cc3ccc4c(c3)OCO4)N3CCCC3)cc2c1` (stereo not given): the B-score is -1.8.
`CC(=O)Nc1cccc(OCC(=O)/C=C2\N(C)c3ccccc3C2(C)C)c1`: the B-score was -3.01 (active).
For the compound `O=C(/C=C/c1ccc(Cl)c([N+](=O)[O-])c1)c1cccnc1`, the B-score was -6.38 (active).
With `CCCOc1ccccc1C(=O)NCCCC(=O)O` the figure was 0.945; with `COCc1c(N)c(C)nc(Cl)c1C#N`, 0.228; with `CNc1nccc(-c2ccc(Cl)cc2)c1C#N`, -3.41 (active).
The result for `COc1ccc(S(=O)(=O)N2CCCCCC2)cc1C(=O)OCC(=O)Nc1cc(C)on1` reads 0.559; that for `COc1ccc(/C=N/S(=O)(=O)c2ccccc2)cc1OC`, -0.975; that for `O=c1cnnc(Nc2ccccc2F)[nH]1`, 0.476.
The result for `CSc1cccc(NC(=S)N(Cc2ccccc2)Cc2ccccn2)c1` reads -1.37 (active).
In the case of `CC(C)N1CCC(=NNc2ccc([N+](=O)[O-])cc2S(=O)(=O)N2CCOCC2)CC1`, the B-score is -0.739.
As to `Cc1cccc(C(=O)Nc2ccccc2C(=O)NCc2cccnc2)c1`, the B-score is -0.294.
The result for `CC12CN(Cc3ccccc3)CC(C)(CN(Cc3ccccc3)C1)C2=NO` reads -3.21 (active); that for `CCOc1ccccc1N1CCN(C(=O)COc2ccc3c(C)cc(=O)oc3c2)CC1`, 0.824; that for `O=C(CSc1nnnn1-c1ccc(O)cc1)N1N=C(c2ccc3ccccc3c2)CC1c1ccccc1` (stereo not given), 0.13.
With `O=C(CCl)N(Cc1cccc([N+](=O)[O-])c1)c1cccc(Cl)c1`, the B-score is -3.06 (active).
The result for `O=C(Nc1ccc(N2C(=O)c3cccc4cccc(c34)C2=O)cc1)c1ccc(N2CCCCC2)c([N+](=O)[O-])c1` reads -0.618; that for `CCCC(c1nnnn1C(C)(C)C)N1CCN(Cc2ccccc2)CC1` (stereo not given), -13.3 (active).
The result for `CCOc1cc(NC(=S)NCCCN(C)C)c(OCC)cc1NC(=O)C1CC1` reads 0.491.
With `Cc1cccc2cc(C#N)c(N3CCCC3)nc12`, the B-score is -0.0822.
On to `COc1ccc(-c2[nH]ncc2CN(C)Cc2cccnc2)c(F)c1`, for which the B-score is 0.572.
